Experimental data: PubChem BioAssay AID1347428 (National Center for Advancing Translational Sciences (NCATS), 2020)
The campaign covered roughly 91,000 compounds. About 290 (0.32%) were called active. Roughly 7% stayed inconclusive and do not appear here. The call rests on the fitted dose curve; in most records, active means well fitted inhibition curve with a large enough effect; inconclusive means small, poorly fitted or top-dose-only effect; inactive means no such curve, though single readings can be large or run the other way. The sample as a whole holds a higher share of actives than the screen did.

target: Single-stranded DNA cytosine deaminase (Homo sapiens) (UniProt Q9GZX7); assay: Primary qHTS assay for inhibitors of Activation Induced Cytidine Deaminase (AID): AID signal; conditions: AID deamination FRET fluorescence, UDG-coupled, 4 h; series mostly up to 115 µM; activity change, negative = inhibition: at the top concentration; further: nearly all actives have a fitted effect of over 25% in size
Sequence (Q9GZX7 whole entry, looked up): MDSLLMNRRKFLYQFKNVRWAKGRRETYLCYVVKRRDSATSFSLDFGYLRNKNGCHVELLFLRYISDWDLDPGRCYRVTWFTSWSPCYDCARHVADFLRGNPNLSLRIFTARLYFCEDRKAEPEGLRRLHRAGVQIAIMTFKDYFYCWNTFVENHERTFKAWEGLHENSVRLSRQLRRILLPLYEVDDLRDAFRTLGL
Excerpt: Assay Provider (PI) Patricia Gearhart Ph.D.
National Institute on Aging
National Institute of Health (NIH), Bethesda, MD
Assay Provider (PI) Rahul Kohli Ph.D.
Perelman School of Medicine
University of Pennsylvania, Philadelphia, PA
Activation-Induced Deaminase (AID) is a cytosine deaminase which converts cytosine into uracil within stretches of ssDNA. The presence of uracil in DNA initiates a cascade of mutagenic DNA repair to introduce point mutations and DNA double strand breaks. Specific targeting of AID to the immunoglobulin heavy chain loci (Igh) promotes mutagenesis in the antibody variable region for somatic hypermutation (SHM) or switch regions leading to class switch recombination (CSR). However, AID also plays a role in accumulating unnecessary mutations across the genome. Mis-targeting of AID results in the initiation of tumor development and leads to greater drug resistance among cancer cells when continually expressed. To identify an AID inhibitor, a small molecule library will be screened in collaboration with NCATS core facility at NIH. To confirm biological function, inhibitors will be examined in an in vitro murine B-cell activation assay and subsequent secondary validation screens. Top molecules will be further screened to identify inhibitory efficacy against a wild type primary splenocytes assay. Using these approaches, we hope to identify a small molecule with great efficacy and low toxicity for use as a molecular probe to further characterize AID's intricacies, or even as a therapeutic.
A FRET based analysis of cytosine deamination, was developed to identify potential inhibitors of AID catalytic activity. This screen has two signal output, Read 1 evaluates the AID inhibition response. The second readout (Read 2) evaluates UDG response and is uses as a counterscreen to exclude false positive inhibitors. Inhibition in AID and inactivity in the UDG signal is the desired outcome for this assay.
SEQUENCE No. (e.g., 1, 2, 3, etc.); […] (e.g., Cells, Incubation, Reagent, etc.); VALUE; DESCRIPTION
1a; Reagent; 3 uL; [4/3x] 1 uM AID/2.67 U/mL UDG
1b; Reagent; 3 uL; 2 U/mL UDG
1c; Reagent; 3 uL; 1 uM AID
2a; Compound; 46 nL; Follow-up plates (0.64 uM - 10 mM)
2b; Control; 46 nL; ATA ([…] - 10 mM)
3; Time; 10 min; incubation at room temperature
5; Time; 4 hr; incubation at room temperature
6; Reagent; 4 uL; [2x] 250 mM NaOH
7; Time; 15 sec; centrifuge at 1000 rpm
8; Time; 30 min; incubation at room temperature
9a; Detection; fluorescence (Read 1: AID); EnVision (PerkinElmer) plate reader, 540 excitation and 590 emission filters
9b; Detection; fluorescence (Read 2: UDG); EnVision (PerkinElmer) plate reader, 560 excitation and 665 emission filters
NOTES (numbers refer to sequence above)
1a; Reagents were dispensed in a medium-binding black solid-bottom Greiner plates (789176F) using a BioRptr liquid dispenser. Dispense 3 uL of [4/3x] 1 uM AID (provided by Kohli lab) and [4/3x] 2 U/mL UDG (NEB M0280L) into columns 1, 2, 5 to 48.
1b; Dispense 3 uL of [4/3x] 2 U/mL UDG into column 3.
1c; Dispense 3 uL of [4/3x] 1 uM AID into column 4.
2a; Compound (7-points [uM] (0.64; 3.2; 16; 80; 400; 2,000; 10,000; 20,000) double pin-transferred (Dip Factor = 2) using the Kalypsys (Wako USA) pintool equipped with a 1536 pinhead for a final concentration range of 7.32 nM - 114 uM. […]
9a; Fluorescence signal (column label AID) was read using the EnVision plate reader. […]
On the % scale 0 is the no-effect control and ±100 the full control effect; potency means the concentration at half of the fitted maximal effect.

Row | Structure (SMILES) | Potency | activity change, negative = inhibition
1 | COc1cccc(CNCCc2ccccc2)c1 |  | 0.963% (inactive)
2 | CC(=O)c1c(O)c(C)c(O)c(Cc2c(O)c3c(c(C(=O)/C=C/c4ccccc4)c2O)OC(C)(C)C=C3)c1O | 28.2 µM (active) | 
3 | Cc1cccc2c(CCN)c[nH]c12 |  | 1.94% (inactive)
4 | O=C(O)CCS(=O)(=O)C(Cl)Cl |  | 2.04% (inactive)
5 | COC1CC(OC2CCC3(C=O)[C@H]4CCC5(C)C(C6=CC(=O)OC6)CCC5(O)[C@@H]4CCC3(O)C2)OC(C)C1O (stereo not given in full) |  | 5.64% (inactive)
